“And” between values parts separate entries of the source, which are not always exact repeats. Identical values can stand only once. Records with an inconclusive call do not appear. The source made the active and inactive calls. Unless noted, no rule for the calls is given here.
Legend:
[1] = qHTS Assay for Identifying Gametocytocidal Compounds (AID 743244; active = well fitted curve in the direction sought with a large enough effect; an effect the other way counts as inactive or inconclusive; also: potency is read from the fitted curve at half-maximal effect;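 as to max response: % is scaled to controls: 0 for no effect and ±100 for the full control effect; actives lower the fluorescent signal which means gametocytes are killed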); details: P. falciparum 3D7 stage III-V gametocytes, alamarBlue, 72 h; max response: stronger effect = lower value
Summary of the method: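 P. falciparum 3D7 stage III–V gametocytes (20,000 cells/well) were exposed to compounds for 72 h at 37 °C, 5% CO2. AlamarBlue was then added for 24 h; decreased resorufin fluorescence (Ex 525/Em 598 nm) indicated loss of viability.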

[2] = qHTS profiling for inhibitors of Plasmodium falciparum (3D7) proliferation (AID 743322);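 also: infected erythrocytes exposed to compound for 72 h before lysis; 100% = DMSO vehicle wells and 0% = 0.29 µM artemisinin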; details: P. falciparum 3D7 proliferation; at 28.7 µM (top of the series) unless noted
Summary of the method: (§1)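 Erythrocytes infected with P. falciparum (0.3% parasitemia, 2.5% hematocrit) incubated with compounds 72 h at 37 C, 5% CO2. Lysis with saponin/Triton buffer containing SYBR Green I, overnight at room temperature in the dark; DNA fluorescence (485/535 nm) normalised to 0.29 uM artemisinin and DMSO.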

[3] = qHTS profiling for inhibitors of Plasmodium falciparum (DD2) proliferation (AID 743323); details: lower = more inhibition; at 28.7 µM (top of the series) unless noted
Summary of the method: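 1536-well qHTS; infected RBCs 0.3% parasitemia/2.5% Hct final; cpd 72 h 37 C 5% CO2; lysis buffer + SYBR Green I, o/n RT dark; FI 485/535; norm. to 0.29 uM artemisinin and DMSO, plate-stack corrected.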

[4] = qHTS profiling for inhibitors of Plasmodium falciparum (HB3) proliferation (AID 743324; active = well fitted curve in the direction sought with a large enough effect; an effect the other way counts as inactive or inconclusive;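 also: 100% = DMSO vehicle wells and 0% = artemisinin-treated control wells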); details: Plasmodium falciparum HB3 blood-stage proliferation; at 28.7 µM (top of the series) unless noted
Summary of the method: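 P. falciparum HB3 grown in erythrocytes (0.3% parasitemia, 2.5% hematocrit final) with compound for 72 h at 37 C, 5% CO2. Parasite DNA detected by SYBR Green after saponin/triton lysis overnight; normalized to 0.29 uM artemisinin and DMSO.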

[5] = qHTS profiling of the MIPE4 collection as inhibitors of Plasmodium falciparum (3D7) proliferation (AID 743344);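 also: scaled between DMSO vehicle wells and 0.29 µM artemisinin as full inhibition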; details: P. falciparum 3D7 in erythrocytes, SYBR Green DNA fluorescence, 72 h; at 28.5 µM (top of the series) unless noted
Summary of the method: as §1

[6] = qHTS profiling of the MIPE4 collection as inhibitors of Plasmodium falciparum (DD2) proliferation (AID 743345); details: P. falciparum Dd2 in erythrocytes, SYBR Green DNA, 72 h; at 28.5 µM (top of the series) unless noted
Summary of the method: as §1

[7] = qHTS profiling of the MIPE4 collection as inhibitors of Plasmodium falciparum (DD2) proliferation (Rep 2) (AID 743346); details: P. falciparum Dd2 in erythrocytes, SYBR Green DNA, 72 h; at 28.5 µM (top of the series) unless noted
Summary of the method: as §1

[8] = qHTS profiling of the MIPE4 collection as inhibitors of Plasmodium falciparum (HB3) proliferation (AID 743347);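 also: plate controls were DMSO vehicle wells for no effect and artemisinin wells for full effect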; details: P. falciparum HB3 in erythrocytes, SYBR Green DNA, 72 h; at 28.5 µM (top of the series) unless noted
Summary of the method: as §1

SMILES	max response [1]	remaining parasite growth % (stronger effect = lower value) [2]	activity, percent of control [3]	remaining proliferation (% of control), lower = more inhibition [4]	parasite growth, % of DMSO control [5]	parasite growth remaining, % of DMSO control (lower = more inhibition) [6]	parasite growth, % of control (lower = inhibition) [7]	growth, % of control [8]	Potency [1]
COc1c(Cl)cc2c([nH]c3cnccc32)c1NC(=O)c1cccnc1C	20.9% (inactive)	107%	108%	86.1%	19.9%	72.7%	25.5%	4.33%	–
CCC(=O)N[C@H]1CC[C@H](C(=O)N(C)c2ccc(-c3nc4ccccc4o3)cc2)C1	65.6% (inactive)	58.5%	55.3%	35.8%	28.4%	65.1%	41.7%	33.6%	–
CC(c1cc2ccccc2s1)N(O)C(N)=O (configuration not stated)	2.55% (inactive)	101% [at 57.5 µM]	101% [at 57.5 µM]	109% [at 57.5 µM]	94.1%	98.2%	140%	101%	–
Cc1ccc(NC(=O)c2cccc(C(C)(C)C#N)c2)cc1Nc1ccc2ncn(C)c(=O)c2c1	-12.3% (inactive)	34.8%	49.3%	7.17%	17.3%	39.9%	51%	16.2%	–
Cn1cnc2c(F)c(Nc3ccc(Br)cc3Cl)c(C(=O)NOCCO)cc21	17.6% (inactive)	91.2%	90.2%	94.6%	58.2%	95.9%	57.1%	97.3%	–
CCCS(=O)(=O)Nc1ccc(F)c(C(=O)c2c[nH]c3ncc(-c4ccc(Cl)cc4)cc23)c1F	14.6% (inactive)	17.1%	22.9%	22.8%	17.9%	24%	52.1%	15.2%	–
CCOc1cc(C(=O)Nc2ccc(Cl)c(-c3nc4ccccc4[nH]3)c2)cc(OCC)c1OCC	-21.5% (inactive)	1.56%	15.9%	0.587%	5.5%	58.5%	17%	7.25%	–
CC1(C)Cc2c(-c3ccccc3)c(-c3ccc(Cl)cc3)c(CC(=O)O)n2C1	1.94% (inactive)	6.49%	13.4%	7.77%	61%	90.7%	63.6%	82.7%	–
Cc1cc(Nc2nc(N[C@@H](C)c3ncc(F)cn3)ncc2Cl)n[nH]1	8.89% (inactive)	108%	100%	101%	6.82%	8.04%	21.5%	10.9%	–
CC(C)OC(=O)C1=CN(C(=O)c2ccc(F)c(F)c2)CC(C)(C)c2c1[nH]c1ccccc21	18.7% (inactive)	15.1%	36.4%	29.3%	51.5%	44.6%	66.4%	46.5%	–
CCC(C)n1ncn(-c2ccc(N3CCN(c4ccc(OC[C@H]5CO[C@](Cn6cncn6)(c6ccc(Cl)cc6Cl)O5)cc4)CC3)cc2)c1=O (some centres not stated)	3.11% (inactive)	3.74%	7.7%	2.67%	5.41%	8.47%	37.4%	4.47%	–
O=S(=O)(N=Cc1c(O)ccc2ccccc12)c1cccs1	-5.04% (inactive)	85.7%	92.2%	82.6%	75.2%	91.9%	63.3%	63.2%	–
O=C(Nc1ccc(F)c(C(F)(F)F)c1)Nc1nnc(-c2ccncc2)s1	6.18% (inactive)	94.5%	90%	67.6%	19.3%	14.4%	25.2%	4.4%	–
CCOc1ccc(Cc2cc([C@@H]3O[C@H](CO)[C@@H](O)[C@H](O)[C@@H]3O)ccc2Cl)cc1	10.7% (inactive)	46.7%	101%	112%	136%	104%	103%	505%	–
Nc1cccc(S(=O)(=O)N2CCCN(S(=O)(=O)c3ccc4c(c3)OCCO4)CC2)c1	3.74% (inactive)	111%	101%	70.3%	257%	102%	120%	586%	–
COc1ccc(-c2oc3cc(OC)ccc3c2C(=O)c2ccc(C#N)cc2)cc1	8.18% (inactive)	62.8%	77%	23.4%	23.1%	81.9%	14.8%	16.7%	–
O=C(C1CC1)N1CC[C@@H](Cn2c(-c3ccc(-c4ccc5occc5c4)cc3)nc3cnccc32)C1	-18.8% (inactive)	74.3%	74.7%	55.2%	35%	78.6%	46.6%	21.9%	–
CCCc1nn(C)c2c(=O)[nH]c(-c3cc(S(=O)(=O)N4CCN(C)CC4)ccc3OCC)nc12	18.4% (inactive)	98.3%	102%	61.6%	21.3%	17.2%	51.4%	24.6%	–
CCOc1cc(C=C2C(=O)N(c3ccccc3)N=C2C)cc(Cl)c1OCC(=O)OC	28.7% (inactive)	88.1%	92.3%	102%	102%	97.3%	106%	98.7%	–
OCCn1cc(-c2cnc3nnn(Cc4ccc5ncccc5c4)c3n2)cn1	–	81.8%	86.8%	64.7%	56.6%	94.4%	56.8%	47.5%	29.6 µM (active)
O=C(c1cc(Cc2n[nH]c(=O)c3ccccc23)ccc1F)N1CCN(C(=O)C2CC2)CC1	10.8% (inactive)	88.8% and 97.4%	97.9% and 99.7%	57.9% and 59.4%	23.5%	92.7%	44.7%	35.9%	–

SMILES	max response [1]	remaining parasite growth % (stronger effect = lower value) [2]	activity, percent of control [3]	remaining proliferation (% of control), lower = more inhibition [4]	parasite growth, % of DMSO control [5]	parasite growth remaining, % of DMSO control (lower = more inhibition) [6]	parasite growth, % of control (lower = inhibition) [7]	growth, % of control [8]	Potency [1]
COc1ccccc1[C@H](c1cccc2ccccc12)[C@@](C)(C#N)C(=O)N1CCC(c2cccc(C(F)(F)F)c2)CC1	-0.358% (inactive)	1.65%	1.44%	0.956%	5.47%	8.96%	9.97%	6.38%	–
Cc1cc([C@@H](C)Nc2ccccc2C(=O)O)c2nc(N3CCOCC3)cc(=O)n2c1	-4.48% (inactive)	50.6%	29.8%	31.4%	5.01% [at 57.5 µM]	16.9% [at 57.5 µM]	7.39% [at 57.5 µM]	3.82% [at 57.5 µM]	–
O=C(O)[C@@H](c1ccc(OCc2ccc3ccccc3n2)cc1)C1CCCC1	46.8% (inactive)	114%	96.9%	106%	90.1%	102%	130%	84.3%	–
CCn1c(-c2nonc2N)nc2c(C#CC(C)(C)O)ncc(OC[C@H]3CCCNC3)c21	–	5.66%	2.74%	2.14%	5.72%	11.8%	13.9%	3.2%	23.5 µM (active)
CCCS(=O)(=O)Nc1ccc(F)c(C(=O)c2c[nH]c3ncc(Cl)cc23)c1F	35.4% (inactive)	90.9%	83.1%	55.7%	51.6%	77.2%	80.8%	71.8%	–
Cc1csc(NC(=O)c2sc3nc4c(c(C(F)(F)F)c3c2N)CCC4)n1	13.6% (inactive)	100%	101%	87.9%	44.6%	90.9%	62.4%	78.3%	–
CN(C)c1ccc(Nc2nc(N)n(C(=O)c3c(F)cccc3F)n2)cc1	-28% (inactive)	4.41%	8.82%	7.62%	10.5%	51.7%	13.6%	6.51%	–
CC1(C)CNc2cc(NC(=O)c3cccnc3NCc3ccncc3)ccc21	-7.52% (inactive)	70.1%	68.6%	5.63%	53.8%	86.3%	42.2%	30.1%	–
Cc1c(CCOc2ccc(C(=O)O)cc2)c2cc(Cl)ccc2n1C(c1ccccc1)c1ccccc1	6.58% (inactive)	84.7%	81.3%	23.4%	30.6%	70.3%	41.9%	63.5%	–
Cc1n[nH]c(C)c1Cc1sc2c(c1C(=O)N1C[C@H](O)CO1)c(=O)n(C)c(=O)n2CC(C)C	4.91% (inactive)	111%	99.9%	81.9%	161%	107%	86.3%	145%	–
C[C@]12CC[C@H](O)CC1=CC[C@@H]1[C@H]2CC[C@]2(C)C(c3cccnc3)=CC[C@H]12	-8.9% (inactive)	-0.476%	1.24%	24.9%	7.02% [at 9.64 µM]	10% [at 9.64 µM]	24.8% [at 9.64 µM]	9.4% [at 9.64 µM]	–
COc1ccc2c3n(c(=NC(=O)c4cccnc4)nc2c1OC)CCN3	-25% (inactive)	0.12%	12.2%	1.47%	5.7%	10.1%	7.17%	3.38%	–
OC[C@H](Cc1ccccc1)Nc1nc(Oc2ccc3c(c2)CCC3)nc2c1ncn2Cc1ccc(-c2ccccc2)cc1	-2.93% (inactive)	6.42%	5.17%	-0.578%	33.7%	44.8%	27%	68.3%	–
COc1cc(Nc2ncc3c(n2)-c2ccc(Cl)cc2C(c2c(F)cccc2OC)=NC3)ccc1C(=O)O	-8.12% (inactive)	89.5%	78.1%	61.2%	24.7%	69.6%	39.4%	30.2%	–
COCCNCCCn1c(C(=O)CF)c(-c2ccc(C)cc2)c2c(N)ncnc21	-16.2% (inactive)	72.8%	77.9%	35%	39%	85.3%	36.5%	32.4%	–
CN(C)c1ccc(C2Nc3ccc4ccccc4c3C3=C2C(=O)CC(C)(C)C3)cc1Br (configuration not stated)	-26.5% (inactive)	2.48%	6.15%	1.79%	28.5%	15%	33.7%	78%	–
CCc1ccc(CCOc2ccc(CC3SC(=O)NC3=O)cc2)nc1 (configuration not stated)	40% (inactive) and -8.95% (inactive)	92%	103%	66.4%	89.3%	90.1%	79.4%	63.3%	–
Cc1ccnc(NS(=O)(=O)c2ccc(NC(=O)Nc3ccc(S(=O)(=O)Nc4nccc(C)n4)cc3)cc2)n1	-10.8% (inactive)	12%	27.4%	3.95%	15.7%	70.2%	26.2%	9.87%	–
O=c1[nH]c(-c2ccc(C(F)(F)F)cc2)nc2c1CSCC2	12% (inactive)	–	103%	29.8%	74.2%	93.9%	74.7%	86.7%	–
O=C(C=Cc1ccc(/C=C/C(=O)Nc2ccc(C3=NCCN3)cc2)cc1)Nc1ccc(C2=NCCN2)cc1	6.08% (inactive)	15.9%	27.3%	10.9%	25.9%	39%	40.5%	54.9%	–
